PubChem BioAssay (NCATS)
Several values for one entry are separate records, joined by “and”; a condition that tells them apart may be missing. Identical values can stand only once. Results filed as inconclusive are left out. Activity calls are given as the source filed them. Unless noted, the call rests on the fitted dose curve; in most records, active means well fitted curve in the direction sought with a large enough effect; inconclusive means small, poorly fitted or top-dose-only effect, or another doubt; inactive means no such curve, though single readings can be large; an effect the other way counts as inactive or inconclusive.

Key:
[1] = Cell Viability - BJ (AID 421; calls by dose curve;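 further: potency means the concentration at half of the fitted maximal effect; cells exposed to compound for 40 hours at 37 °C before readout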); details: BJ fibroblast viability, qHTS
Method in brief: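 Cytotoxicity in human BJ foreskin fibroblasts is scored as loss of cellular ATP after a 40-hour exposure, measured by luciferase luminescence. Controls are DMSO and 100 uM tamoxifen.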

[2] = Cell Viability - Jurkat (AID 426;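 active means dose-dependent loss of cell ATP signal giving a full or clear fitted curve, ranked by lower potency value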;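 further: potency means the concentration at half of the fitted maximal effect; cells exposed to compound for 40 hours at 37 °C before ATP read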); details: qHTS
Method in brief: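 Seed 5000 Jurkat E6-1 cells/well; add compound; incubate 40 hr at 37 °C; add CellTiter-Glo; wait 20 min at room temperature; read luminescence. Fit concentration-response with Hill equation for AC50.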

[3] = Cell Viability - Hek293 (AID 427;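 active means compounds whose dose-response curve shows a full or clear partial loss of cell viability, called from curve shape rather than a numeric limit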;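 further: potency means the concentration at half of the fitted maximal effect; cells exposed to compound for 40 hours at 37 °C before reading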); details: qHTS
Method in brief: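 qHTS, human embryonic kidney (adenovirus-transformed) cells; 40 hr cpd, 37 °C; CellTiter-Glo ATP luminescence. Norm: DMSO = 0, 100 uM tamoxifen = 100% inhibition. Hill-fit AC50.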

[4] = Cell Viability - HepG2 (AID 433; calls by dose curve;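 further: potency means the concentration at half of the fitted maximal effect; potency for ATP loss meaning cytotoxicity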); details: qHTS
Method in brief: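 Cytotoxicity is scored as loss of intracellular ATP in HepG2 cells exposed to compounds for 40 h. Concentration-response curves, normalized to DMSO and 100 uM tamoxifen, give AC50 values.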

[5] = Cell Viability - MRC5 (AID 434; calls by dose curve;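 further: potency means the concentration at half of the fitted maximal effect; cells exposed to compound for 40 hours at 37 °C; potency reflects cytotoxicity seen as loss of intracellular ATP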); details: MRC5 lung fibroblast viability, qHTS
Method in brief: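 qHTS cytotoxicity in human lung fibroblast MRC5 cells; 40 hr treatment, 37 °C; cellular ATP by luciferase luminescence; DMSO = 0%, 100 uM tamoxifen = 100% inhibition; Hill-fit AC50.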

[6] = Cell Viability - SK-N-SH (AID 435; calls by dose curve;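 further: potency means the concentration at half of the fitted maximal effect; compound exposure lasted 40 h at 37 °C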); details: SK-N-SH neuroblastoma cell viability qHTS
Method in brief: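 Cells seeded at 1500 per well and incubated 5 hr at 37 °C. Compound added, then 40 hr at 37 °C. CellTiter-Glo added, 20 min at room temperature, luminescence read.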

[7] = Cell Viability - HUV-EC-C (AID 542); details: HUV-EC-C endothelial cell viability, qHTS; series mostly up to 92.2 µM; further: on the % scale 0 is the no-effect control and ±100 the full control effect; nearly all actives have a fitted effect of over 35% in size
Method in brief: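 Decrease in cellular ATP, quantified by luciferase luminescence, reflects toxicity in normal human vascular endothelial HUV-EC-C cells given compound for 40 hr in complete culture medium. Values are AC50s from concentration-response curves.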

[8] = Cellular Toxicity (caspase-3) HepG2 (AID 654); details: HepG2 caspase-3 activation, luminescence, 0% = DMSO only, 100% = tamoxifen; series mostly up to 92.2 µM;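 further: cells exposed to compound for 16 hours before reading; 0% = DMSO alone and 100% = caspase signal from 100 µM tamoxifen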
Method in brief: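 qHTS, HepG2, 1500 cells/well, complete medium; cpd 16 h 37 °C; Caspase-Glo 3/7, 20 min RT; lum. Norm: DMSO vs 100 uM tamoxifen; AC50 Hill fit.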

[9] = Cellular Toxicity (caspase-3) HUV-EC-C (AID 656); details: HUV-EC-C cells, caspase-3 activation (apoptosis), vehicle = 0, 100 µM tamoxifen = 100%; series mostly up to 92.2 µM
Method in brief: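 Read-out: luminescence proportional to caspase 3/7 activity, measured 20 min after adding Caspase-Glo 3/7 reagent. Cells (HUV-EC-C) had received compound for 16 hr at 37°C. Increases relative to DMSO and 100 uM tamoxifen gave concentration-response AC50 values.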

[10] = Cellular Toxicity (caspase-3) BJ (AID 658); details: BJ fibroblasts, luminescence, normalized: DMSO 0%, staurosporine 100%; series mostly up to 91.7 µM
Method in brief: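 Readout: Caspase-Glo 3/7 luminescence increase in BJ cells after 16 hr treatment at 37 °C. Staurosporine and tamoxifen served as positive controls; AC50 values came from Hill modelling of data normalized to DMSO and 10 uM staurosporine.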

[11] = Cellular Toxicity (caspase-3) Mesangial (AID 660); details: mesangial cells, normalized: DMSO 0%, 100 µM tamoxifen 100%; series mostly up to 91.7 µM;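 further: cells exposed to compound for 16 h before the caspase read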
Method in brief: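 Concentration-response qHTS: compound-induced rise in caspase 3/7 luminescence in human mesangial cells after 16 h, normalized to DMSO and 100 uM tamoxifen controls.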

[12] = Cellular Toxicity (caspase-3) SK-N-SH (AID 661); details: SK-N-SH caspase-3 activation, qHTS; series mostly up to 91.7 µM
Method in brief: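 Caspase 3/7 activation is measured as a luminescence increase from aminoluciferin released by substrate cleavage in SK-N-SH cells after 16 hr compound treatment; values are AC50 from concentration-response curves.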

[13] = Cellular Toxicity (caspase-3) H-4-II-E (AID 663); details: H-4-II-E rat hepatoma; Potency: caspase-3 activation; series mostly up to 92.2 µM;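 further: cells exposed to compound for 16 hr before readout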
Method in brief: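 Apoptosis induction is scored as increased luminescence from caspase 3/7 substrate cleavage in rat hepatoma H-4-II-E cells exposed to compound for 16 hr. Activity is scaled between DMSO and 100 uM tamoxifen.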

[14] = Cellular Toxicity (caspase-3) N2a (AID 665); details: N2a cells, luminescence, normalized: DMSO 0%, 10 µM staurosporine 100%; series mostly up to 92.2 µM;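 further: compound exposure lasted 16 h at 37 °C before readout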
Method in brief: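 Plated mouse neuroblastoma N2a cells received titrated compounds for 16 h in complete medium. Caspase activity was then detected with a peptide-aminoluciferin luminescent reagent.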

[15] = Cell Viability - LYMP1-002 - Assay at 16 hr (AID 948); details: LYMP1-002 lymphoblastoid cell viability; series mostly up to 92.2 µM;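 further: 0% = DMSO alone and full effect = 92 µM tetraoctylammonium bromide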
Method in brief: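 Acute cytotoxicity is scored as a concentration-dependent fall in intracellular ATP in a human lymphoblastoid line (LYMP1-002) after 16 hr compound exposure at 37 C, measured by luciferase luminescence.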

[16] = MultiTox-Fluor Cytotoxicity Assay - LYMP1-003 - Dead Cells (AID 961); details: LYMP1-003 lymphoblastoid cells, dead-cell protease fluorescence; series mostly up to 92.2 µM;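 further: cells exposed to compound for 16 h at 37 °C; nearly all actives have a fitted effect of over 70% in size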
Method in brief: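 LYMP1-003 lymphoblastoid, 2500 cells/well, 5 hr settle then 16 hr cpd at 37 C; MultiTox-Fluor reagent 60 min RT; Ex/Em 485/520 dead-cell signal; norm. DMSO = 0%, 15 uM tetraoctylammonium bromide = 100%; Hill AC50.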

[17] = Cell Viability - LYMP2-023 (AID 975); details: LYMP2-023 lymphoblastoid cell viability; series mostly up to 92.2 µM;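 further: cellular ATP measured by luciferase luminescence as viability proxy; cells exposed to compound for 24 hours at 37 °C; plate controls were DMSO only for no effect and 92 µM tetraoctylammonium bromide control for full effect; nearly all actives have a fitted effect of over 55% in size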
Method in brief: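 Concentration-dependent drop in intracellular ATP measures acute cytotoxicity in a human lymphoblastoid line treated for 24 hours in complete culture medium. AC50 values are taken from Hill-equation fits of qHTS data.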

[18] = Cell Viability - LYMP2-008 (AID 980); details: LYMP2-008 lymphoblastoid cell viability, qHTS; series mostly up to 92.2 µM;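 further: cells exposed to compound for 24 h at 37 °C; on the % scale 0 is the no-effect control and ±100 the full control effect; nearly all actives have a fitted effect of over 60% in size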
Method in brief: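 Acute cytotoxicity is scored as concentration-dependent loss of cellular ATP in a human lymphoblastoid line after 24 hr treatment at 37 C. ATP is quantified by luciferase luminescence.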

[19] = qHTS Assay for Identification of Small Molecule Inducers of Hypoxia Response (AID 2120; active means well fitted curve in the direction sought with a large enough effect in the signal ratio, with a control signal flat, not every such curve was filed as active; the % refers to the signal ratio; further: 0% is about no effect); details: hypoxia response reporter cells, beta-lactamase ratio readout; series mostly up to 104 µM
Method in brief: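 Induction of beta-lactamase reporter activity was measured in CellSensor HRE-bla ME-180 cells after 17 h compound treatment at 37 degrees C, using CCF4 substrate and the 460nm/530nm emission ratio to derive AC50 values.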

[20] = qHTS assay for cell viability of HEK293 cells (AID 743288); details: ATP luminescence (CellTiter-Glo), 18 h, hits give low values; further: on the % scale 0 is the no-effect control and ±100 the full control effect; nearly all actives have a fitted effect of over 50% in size
Method in brief: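 The Tox21 protocol used parental HEK293 cells treated for 18 h at 37 C with compounds delivered by pintool; ATP-coupled luminescence after 30 min at room temperature gave viability.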

C=CCCl
inactive: Potency [1] > 92 µM | Potency [2] > 92 µM | Potency [3] > 92 µM | Potency [4] > 92 µM | Potency [5] > 92 µM | Potency [6] > 92 µM | Potency [7] | outcome [8] | outcome [9] | outcome [10] | outcome [11] | Potency [12] | Potency [13] | outcome [14] | outcome [15] | Potency [16] | Potency [17] | Potency [18] | Potency [19] | max response [20] 2.61%

CCC/C=N/O
inactive: Potency [1] > 92 µM | Potency [2] > 92 µM | Potency [3] > 92 µM | Potency [4] > 92 µM | Potency [5] > 92 µM | Potency [6] > 92 µM | Potency [7] | outcome [8] | outcome [9] | outcome [10] | outcome [11] | Potency [12] | Potency [13] | outcome [14] | outcome [15] | Potency [16] | Potency [17] | Potency [18] | Potency [19] | max response [20] 1.47%

O=S(=O)(O)F
inactive: Potency [1] > 92 µM | Potency [2] > 92 µM | Potency [3] > 92 µM | Potency [4] > 92 µM | Potency [5] > 92 µM | Potency [6] > 92 µM | Potency [7] | outcome [8] | outcome [9] | outcome [10] | outcome [11] | Potency [12] | Potency [13] | outcome [14] | outcome [15] | Potency [16] | Potency [17] | Potency [18] | Potency [19] | max response [20] -2.74%

CCC[N+](=O)[O-]
inactive: Potency [1] > 92 µM | Potency [2] > 92 µM | Potency [3] > 92 µM | Potency [4] > 92 µM | Potency [5] > 92 µM | Potency [6] > 92 µM | Potency [7] | outcome [8] | outcome [9] | outcome [10] | outcome [11] | Potency [12] | Potency [13] | outcome [14] | outcome [15] | Potency [16] | Potency [17] | Potency [18] | Potency [19] | max response [20] 2.89%

CN(C)C(=O)Nc1ccc(Cl)cc1
inactive: Potency [1] > 92 µM | Potency [2] > 92 µM | Potency [3] > 92 µM | Potency [4] > 92 µM | Potency [5] > 92 µM | Potency [6] > 92 µM | Potency [7] | outcome [8] | outcome [9] | outcome [10] | outcome [11] | Potency [12] | Potency [13] | outcome [14] | outcome [15] | Potency [16] | Potency [17] | Potency [18] | Potency [19] | max response [20] 10.7% and -3.59%

[O-][Cl+]O
inactive: Potency [1] > 92 µM | Potency [2] > 92 µM | Potency [3] > 92 µM | Potency [4] > 92 µM | Potency [5] > 92 µM | Potency [6] > 92 µM | Potency [7] | outcome [8] | outcome [9] | outcome [10] | outcome [11] | Potency [12] | Potency [13] | outcome [14] | outcome [15] | Potency [16] | Potency [17] | Potency [18] | Potency [19] | max response [20] -2.54%

CCC#N
inactive: Potency [1] > 92 µM | Potency [2] > 92 µM | Potency [3] > 92 µM | Potency [4] > 92 µM | Potency [5] > 92 µM | Potency [6] > 92 µM | Potency [7] | outcome [8] | outcome [9] | outcome [10] | outcome [11] | Potency [12] | Potency [13] | outcome [14] | outcome [15] | Potency [16] | Potency [17] | Potency [18] | Potency [19] | max response [20] -7.94%

CC(C)C#N
inactive: Potency [1] > 92 µM | Potency [2] > 92 µM | Potency [3] > 92 µM | Potency [4] > 92 µM | Potency [5] > 92 µM | Potency [6] > 92 µM | Potency [7] | outcome [8] | outcome [9] | outcome [10] | outcome [11] | Potency [12] | Potency [13] | outcome [14] | outcome [15] | Potency [16] | Potency [17] | Potency [18] | Potency [19] | max response [20] 0.536%

Cc1ccc(N)cc1N
inactive: Potency [1] > 92 µM | Potency [2] > 92 µM | Potency [3] > 92 µM | Potency [4] > 92 µM | Potency [5] > 92 µM | Potency [6] > 92 µM | Potency [7] | outcome [8] | outcome [9] | outcome [10] | outcome [11] | Potency [12] | Potency [13] | outcome [14] | outcome [15] | Potency [16] | Potency [17] | Potency [18] | Potency [19] | max response [20] 6.42% and -0.208%

C=CCc1cc(OC)c2c(c1)OCO2
inactive: Potency [1] > 92 µM | Potency [2] > 92 µM | Potency [3] > 92 µM | Potency [4] > 92 µM | Potency [5] > 92 µM | Potency [6] > 92 µM | Potency [7] | outcome [8] | outcome [9] | outcome [10] | outcome [11] | Potency [12] | Potency [13] | outcome [14] | outcome [15] | Potency [16] | Potency [17] | Potency [18] | Potency [19] | max response [20] -6.53%

NNC(N)=S
inactive: Potency [1] > 92 µM | Potency [2] > 92 µM | Potency [3] > 92 µM | Potency [4] > 92 µM | Potency [5] > 92 µM | Potency [6] > 92 µM | Potency [7] | outcome [8] | outcome [9] | outcome [10] | outcome [11] | Potency [12] | Potency [13] | outcome [14] | outcome [15] | Potency [16] | Potency [17] | Potency [18] | Potency [19] | max response [20] 1.66%

Cc1cc(-c2ccc(N)c(C)c2)ccc1N
inactive: Potency [1] > 92 µM | Potency [2] > 92 µM | Potency [3] > 92 µM | Potency [4] > 92 µM | Potency [5] > 92 µM | Potency [6] > 92 µM | Potency [7] | outcome [8] | outcome [9] | outcome [10] | outcome [11] | Potency [12] | Potency [13] | outcome [14] | outcome [15] | Potency [16] | Potency [17] | Potency [18] | Potency [19] | max response [20] -3.44% and 7.54% and -3.02%
